Where “and” joins values, the source holds several entries; their conditions need not be identical. Equal values may be shown once. Results filed as inconclusive are left out. Calls of active or inactive are those of the source. Calls come from the whole dose curve; as a rule, active = well fitted curve in the direction sought with a large enough effect in the repeat runs; inconclusive = weak or mixed curves; inactive = no such curve, though single readings can be large; an effect the other way counts as inactive or inconclusive.
Tests used:
[1] = qHTS RealTime-Glo MT Cell Viability Assay in HepG2 cells - 8 hour (AID 1224873); note: nearly all actives have a fitted effect of over 55% in size; note: potency is the fitted concentration of half-maximal effect
Summary of the method: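 HepG2 cells (600/well) mixed with RealTime-Glo MT reagent, settled 5 h at 37 C/5% CO2 before compound addition. Nonlytic NanoLuc luminescence from viable-cell prosubstrate reduction read repeatedly during 40 h treatment at 37 C.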

[2] = qHTS RealTime-Glo MT Cell Viability Assay in HEK293 cells - 40 hour (AID 1224874); conditions: RealTime-Glo luminescence; max response: stronger effect = lower value; note: nearly all actives have a fitted effect of over 50% in size; note: potency is the fitted concentration of half-maximal effect
Summary of the method: (§1)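 Cells were seeded together with NanoLuc luciferase and a prosubstrate that viable cells reduce to a luciferase substrate. After a 5 h incubation at 37 C/5% CO2, compounds were added and luminescence was measured repeatedly during 40 h of treatment.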

[3] = A CellTox Green Cytotoxicity Assay to monitor cytotoxicity in HEK293 cells - 24 hour (AID 1224875); note: nearly all actives have a fitted effect of over 45% in size; note: potency is the fitted concentration of half-maximal effect; for activity change: series mostly up to about 77 µM
Summary of the method: (§2)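 Nonlytic real-time cytotoxicity: HEK293 + CellTox Green reagent plated, 5 h preincubation, pintool compound addition (23 nL in DMSO), 37 C for 40 h, fluorescence measured at successive time points.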

[4] = A CellTox Green Cytotoxicity Assay to monitor cytotoxicity in HepG2 cells - 16 hour (AID 1224876); note: nearly all actives have a fitted effect of over 45% in size; note: potency is the fitted concentration of half-maximal effect
Summary of the method: (§3)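 Read-out is fluorescence of a cyanine dye excluded from live cells that stains DNA of dead HepG2 cells, with signal proportional to cytotoxicity. Plates were read at 0, 8, 16, 24, 32 and 40 h after compound addition.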

[5] = qHTS RealTime-Glo MT Cell Viability Assay in HepG2 cells - 32 hour (AID 1224877); note: nearly all actives have a fitted effect of over 55% in size; note: potency is the fitted concentration of half-maximal effect
Summary of the method: (§4)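 Viability was tracked continuously by NanoLuc luminescence from prosubstrate reduced by living HepG2 cells, at successive time points over 40 h of compound exposure. Cells with reagent were preincubated 5 h at 37 °C before compound addition.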

[6] = A CellTox Green Cytotoxicity Assay to monitor cytotoxicity in HepG2 cells - 24 hour (AID 1224878); note: nearly all actives have a fitted effect of over 45% in size; note: potency is the fitted concentration of half-maximal effect
Summary of the method: as §3

[7] = qHTS RealTime-Glo MT Cell Viability Assay in HEK293 cells - 0 hour (AID 1224880); note: top concentration of the series differs between compounds; nearly all actives have a fitted effect of over 45% in size
Summary of the method: as §1

[8] = A CellTox Green Cytotoxicity Assay to monitor cytotoxicity in HEK293 cells - 32 hour (AID 1224881); note: nearly all actives have a fitted effect of over 40% in size; note: potency is the fitted concentration of half-maximal effect
Summary of the method: as §2

[9] = A CellTox Green Cytotoxicity Assay to monitor cytotoxicity in HepG2 cells - 0 hour (AID 1224882); note: nearly all actives have a fitted effect of over 35% in size
Summary of the method: as §3

[10] = A CellTox Green Cytotoxicity Assay to monitor cytotoxicity in HepG2 cells - 32 hour (AID 1224883); note: nearly all actives have a fitted effect of over 50% in size; note: potency is the fitted concentration of half-maximal effect
Summary of the method: as §3

[11] = qHTS RealTime-Glo MT Cell Viability Assay in HepG2 cells - 16 hour (AID 1224885); note: nearly all actives have a fitted effect of over 50% in size
Summary of the method: as §4

[12] = qHTS RealTime-Glo MT Cell Viability Assay in HEK293 cells - 24 hour (AID 1224886); note: nearly all actives have a fitted effect of over 50% in size; note: potency is the fitted concentration of half-maximal effect; for activity change, negative = cytotoxicity: top concentration of the series differs between compounds
Summary of the method: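 Viability tracked continuously by luminescence as live cells reduce a prosubstrate for NanoLuc; HEK293 cells preincubated 5 h, compound-treated at 37 C, and read at 0, 8, 16, 24, 32 and 40 h.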

[13] = qHTS RealTime-Glo MT Cell Viability Assay in HEK293 cells - 8 hour (AID 1224887); note: nearly all actives have a fitted effect of over 50% in size; note: potency is the fitted concentration of half-maximal effect; for activity change, negative = cytotoxicity: top concentration of the series differs between compounds
Summary of the method: as §1

[14] = A CellTox Green Cytotoxicity Assay to monitor cytotoxicity in HEK293 cells - 16 hour (AID 1224888); note: nearly all actives have a fitted effect of over 35% in size
Summary of the method: as §2

[15] = qHTS RealTime-Glo MT Cell Viability Assay in HepG2 cells - 0 hour (AID 1224889); note: nearly all actives have a fitted effect of over 50% in size
Summary of the method: as §4

[16] = A CellTox Green Cytotoxicity Assay to monitor cytotoxicity in HepG2 cells - 8 hour (AID 1224890); note: nearly all actives have a fitted effect of over 45% in size; note: potency is the fitted concentration of half-maximal effect
Summary of the method: as §3

[17] = qHTS assay to identify small molecule antagonists of the estrogen receptor alpha (ER-alpha) signaling pathway using the BG1 cell line in the presence of 0.1 nM 17-beta-estradiol - cell viability counter screen (AID 1259241); note: nearly all actives have a fitted effect of over 40% in size
Summary of the method: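 Measures cytotoxicity alongside the ER-alpha antagonist readout: VM7Luc4E2 cells, charcoal-stripped serum, 0.1 nM 17beta-estradiol final, 22 hr compound incubation at 37C, CellTiter-Fluor fluorescence.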

[18] = A CellTox Green Cytotoxicity Assay to monitor cytotoxicity in HepG2 cells - 40 hour (AID 1224879); note: nearly all actives have a fitted effect of over 40% in size; note: potency is the fitted concentration of half-maximal effect
Summary of the method: as §3

[19] = qHTS assay to identify small molecule antagonists of the androgen receptor (AR) signaling pathway using the MDA cell line in the presence of 0.5 nM R1881 - cell viability counter screen (AID 1259242); note: nearly all actives have a fitted effect of over 45% in size
Summary of the method: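 Counter screen for cytotoxicity run in the same wells as the AR antagonist reporter screen: MDA-kb2 cells were treated 16 hr with test compounds and 0.5 nM R1881, then live-cell protease activity was measured by fluorescence.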

[20] = A CellTox Green Cytotoxicity Assay to monitor cytotoxicity in HEK293 cells - 8 hour (AID 1224884); note: nearly all actives have a fitted effect of over 35% in size
Summary of the method: as §2
% is set by controls: 0 for no effect and ±100 for the full control effect.

C=Cc1ccccc1C=C
inactive: Potency [1] | max response [2] 16.3% | Potency [3] | Potency [4] | Potency [5] | Potency [6] | Potency [7] | Potency [8] | Potency [9] | Potency [10] | Potency [11] | Potency [12] | Potency [13] | Potency [14] | Potency [15] | Potency [16] | Potency [17]

C#C[C@]1(OC(C)=O)CC[C@H]2[C@@H]3CCC4=C[C@@H](OC(C)=O)CC[C@@H]4[C@H]3CC[C@@]21C
active: Potency [2] 21.3 µM | Potency [12] 21.3 µM
inactive: Potency [1] | Potency [3] | Potency [4] | Potency [5] | Potency [6] | Potency [18] | Potency [7] | Potency [9] | Potency [10] | Potency [11] | Potency [14] | Potency [15] | Potency [16] | Potency [17] | Potency [19]

O=C(O)c1cc(=O)c2ccccc2o1
inactive: Potency [1] | max response [2] 1.84% | Potency [3] | Potency [4] | Potency [6] | Potency [18] | Potency [7] | Potency [8] | Potency [9] | Potency [10] | Potency [20] | Potency [11] | Potency [12] | Potency [13] | Potency [14] | Potency [15] | Potency [17]

OCC(F)(F)F
inactive: Potency [1] | max response [2] 19.1% | Potency [3] | Potency [4] | Potency [5] | Potency [6] | Potency [7] | Potency [8] | Potency [9] | Potency [10] | Potency [20] | Potency [11] | Potency [13] | Potency [14] | Potency [15] | Potency [16] | Potency [17] | Potency [19]

OC/C=C/CO
inactive: Potency [1] | max response [2] 0.626% | Potency [3] | Potency [4] | Potency [5] | Potency [6] | Potency [7] | Potency [8] | Potency [9] | Potency [10] | Potency [20] | Potency [11] | Potency [12] | Potency [13] | Potency [14] | Potency [15] | Potency [16] | Potency [17] | Potency [19]

C=Cc1cccc(C)c1
inactive: Potency [1] | max response [2] -2.09% and 3.82% | Potency [3] | Potency [4] | Potency [6] | Potency [18] | Potency [7] | Potency [8] | Potency [9] | Potency [10] | Potency [20] | Potency [11] | Potency [12] | Potency [13] | Potency [14] | Potency [15] | Potency [16] | Potency [17] | Potency [19]

CC(C)(c1cc(Br)c(OCC(Br)CBr)c(Br)c1)c1cc(Br)c(OCC(Br)CBr)c(Br)c1 (stereo not drawn)
inactive: Potency [1] | max response [2] -0.358% | Potency [3] | Potency [4] | Potency [5] | Potency [6] | Potency [7] | Potency [8] | Potency [9] | Potency [10] | Potency [11] | Potency [12] | Potency [13] | Potency [14] | Potency [15] | Potency [17] | Potency [19]

CCN(CC)C(=O)c1cc(S(=O)(=O)Cc2ccccc2)c(N2CCC(c3ccccc3)CC2)cc1N(CC)CCN(C)C
inactive: Potency [7] | Potency [9] | Potency [15] | Potency [17]
active: Potency [1] 17.2 µM | Potency [2] 7.67 µM | Potency [3] 19.3 µM | Potency [4] 17.2 µM | Potency [5] 17.2 µM | Potency [6] 17.2 µM | Potency [18] 13.6 µM | Potency [8] 19.3 µM | Potency [10] 15.3 µM | Potency [12] 13.6 µM | Potency [13] 17.2 µM | Potency [16] 19.3 µM

CC(C)(C)C1CCC(=O)CC1
inactive: Potency [1] | max response [2] 0.275% | Potency [3] | Potency [4] | Potency [5] | Potency [6] | Potency [7] | Potency [8] | Potency [9] | Potency [10] | Potency [20] | Potency [11] | Potency [12] | Potency [13] | Potency [14] | Potency [15] | Potency [16] | Potency [17] | Potency [19]

CCCCCCCCCCOC(=O)c1ccccc1C(=O)OCCCCCCCC
inactive: Potency [1] | max response [2] 1.51% | Potency [3] | Potency [4] | Potency [5] | Potency [18] | Potency [7] | Potency [8] | Potency [9] | Potency [10] | Potency [20] | Potency [11] | Potency [12] | Potency [13] | Potency [14] | Potency [15] | Potency [16] | Potency [17] | Potency [19]

CCC(COC(=O)CCS)(COC(=O)CCS)COC(=O)CCS
inactive: Potency [1] | max response [2] 0.669% | Potency [3] | Potency [4] | Potency [6] | Potency [18] | Potency [7] | Potency [8] | Potency [9] | Potency [10] | Potency [20] | Potency [11] | Potency [12] | Potency [13] | Potency [14] | Potency [15] | Potency [16]

NC[C@H]1O[C@H](O[C@H]2[C@H](O[C@@H]3O[C@H](CO)[C@@H](O)[C@H]3O)C(O)[C@H](N)C[C@@H]2N)[C@H](N)[C@@H](O)[C@@H]1O (stereo partly drawn)
inactive: viability change, negative = cytotoxic [1] 2.91% [at 6.97 µM] | max response [2] 4.82% | activity change [3] -9.09% [at 6.97 µM, stronger effect = higher value] | cytotoxicity increase [4] 11% [at 6.97 µM] | activity change, negative = cytotoxic [5] 0.467% [at 6.97 µM] | activity change, negative = cytotoxicity [7] 10.7% [at 6.97 µM] | cytotoxicity increase [8] -11.8% [at 6.97 µM] | cytotoxicity [9] 11.3% [at 6.97 µM] | cytotoxicity increase [10] 7.9% [at 6.97 µM] | cytotoxicity increase [20] -4.48% [at 6.97 µM] | activity change, negative = cytotoxic [11] 1.38% [at 6.97 µM] | activity change, negative = cytotoxicity [12] 4.78% [at 6.97 µM] | activity change, negative = cytotoxicity [13] -3.38% [at 6.97 µM] | activity change [14] -6.01% [at 6.97 µM, stronger effect = higher value] | activity change, negative = cytotoxicity [15] 1.18% [at 6.97 µM] | cytotoxicity increase [16] 12.8% [at 6.97 µM] | activity change, negative = cytotoxicity [17] 2.08% [at 8.39 µM] | viability change, negative = cytotoxic [19] 2.91% [at 8.39 µM]
